According to PMC4552634, “A New Set of Chemical Starting Points with Plasmodium falciparum Transmission-Blocking Potential for Antimalarial Drug Discovery” (PLoS ONE, 2015):
In all, about 13,000 compounds went through this assay and about 3,200 (25%) showed an effect of 50% or more. Some of the results follow.

tested on: P. falciparum stage V gametocytes; parameters: BacTiter-Glo ATP luminescence viability of purified stage V gametocytes in 384-well plates, per cent inhibition versus DMSO; settings: 48 h, 5 µM; inhibitor

| SMILES | % Inhibition [%] |
| --- | --- |
| CC(C)C(=O)n1ncc2c3c(N)nc(N)nc3ccc21 [TCMDC-137841] | -14.38 |
| CCN(CCCN1CCCCC1)c1cc(C)nc(Nc2cccc(C(F)(F)F)c2)n1 [TCMDC-132451] | 9.673 |
| FC(F)(F)c1ccc2c(C=Cc3ccncc3)c[nH]c2c1 [TCMDC-137257] | 12.06 |
| COCCOc1nc(N)nc2ncc(Cc3cc(OC)ccc3OC)c(C)c12 [TCMDC-137754] | 36.3 |
| c1ccc(CNc2cc(-c3ccccn3)nc(-c3ccccn3)n2)cc1 [TCMDC-125421] | -1.689 |
| COc1cc(C(C)C)ccc1N1CCN(CCCCNC(=O)c2ccc(NC(=O)c3ccc(Cl)cc3)cc2)CC1 [TCMDC-138518] | -18.1 |
| Clc1ccc(Cl)c2[nH]c(CNCCCNc3nc4ccccc4[nH]3)cc12 [TCMDC-139957] | 50.82 |
| O=C(c1cc(-c2ccco2)[nH]n1)N1CCN(S(=O)(=O)c2ccc(Br)cc2)CC1 [TCMDC-124699] | -28.22 |
| COc1ccc2cc(C(C)NC3CCN(c4cccc(NC(=O)c5ccncc5)c4)CC3)ccc2c1 (stereo not shown) [TCMDC-124668] | -18.92 |
| O=C(Nc1ccc(N2CCN(Cc3c[nH]c4cc(F)ccc34)CC2)cc1)c1ccccc1-c1ccc(C(F)(F)F)cc1 [TCMDC-138521] | 1.427 |
| Cc1cc(F)ccc1-c1nc(NCC(O)CNCCc2ccccc2)nc2c1ccc(=O)n2-c1c(F)cccc1F (stereo not shown) [TCMDC-141784] | 98.89 |
| CCCN(CCC)CCCNc1ccc(C(=O)Nc2ccc(C(C)C)cc2)cc1[N+](=O)[O-] [TCMDC-125688] | 90.5 |
| CC12CCC(=O)N1C(C(=O)Nc1cccc(C(=O)Nc3cccc(C(F)(F)F)c3)c1)CS2 (stereo not shown) [TCMDC-125019] | 77 |
| Cc1ccc(CNC(=O)c2cc3c(=O)n4ccccc4nc3n(CCCN3CCOCC3)c2=N)cc1 [TCMDC-125409] | 26.53 |
| CCN(CC)CCCCCNc1c2ccc(Cl)cc2nc2ccc(OC)cc12 [TCMDC-137514] | 94.78 |
| CCN(C1CCCCC1)S(=O)(=O)c1ccc(OC)c(N2CCN(C(=O)C(Cl)(Cl)Cl)CC2)c1 [TCMDC-139319] | 82.34 |
| COc1c(C2CCN(CCCCNC(=O)c3ccc(-c4ccc(Cl)cc4)cn3)CC2)ccc2c1CCCC2 [TCMDC-134687] | 70.09 |
| COc1ccc2ncc(F)c(CCN3CCC(NCc4cc(C)c5c(c4)OCCO5)CC3)c2n1 [TCMDC-136209] | 19.66 |
| COc1ccc(-c2csc3nc(C)nc(Cl)c23)cc1OC [TCMDC-125523] | -37.7 |
| FC(F)(F)c1ccc2nc(-c3ccc(-c4cccc(CN5CCCCC5)c4)cc3)[nH]c2c1 [TCMDC-133886] | -44.09 |
| CCC(c1ccccc1)c1nn2c(-c3cccs3)nnc2s1 (stereo not shown) [TCMDC-123825] | 7.835 |
| Cn1nccc1C(=O)NCCNCc1cccc(-c2csc(-c3nc4ccccc4[nH]3)c2)c1 [TCMDC-133002] | -62.03 |
